Assay outcomes as filed in PubChem.
Compounds with a hit are over-represented: about 3.6% of the library has one in this group of screens.
Mdm2 MdmX PPI: human Mdm2/MdmX binding inhibition; 3% of 330,000 active; O15151+Q00987; SaOS-2 split-luciferase Mdm2/MdmX complementation, luminescence; inhibition, % at 8 µM;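 active = inhibition of at least 50% at 8 µM in the primary screen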
Target sequence (O15151 whole entry, looked up): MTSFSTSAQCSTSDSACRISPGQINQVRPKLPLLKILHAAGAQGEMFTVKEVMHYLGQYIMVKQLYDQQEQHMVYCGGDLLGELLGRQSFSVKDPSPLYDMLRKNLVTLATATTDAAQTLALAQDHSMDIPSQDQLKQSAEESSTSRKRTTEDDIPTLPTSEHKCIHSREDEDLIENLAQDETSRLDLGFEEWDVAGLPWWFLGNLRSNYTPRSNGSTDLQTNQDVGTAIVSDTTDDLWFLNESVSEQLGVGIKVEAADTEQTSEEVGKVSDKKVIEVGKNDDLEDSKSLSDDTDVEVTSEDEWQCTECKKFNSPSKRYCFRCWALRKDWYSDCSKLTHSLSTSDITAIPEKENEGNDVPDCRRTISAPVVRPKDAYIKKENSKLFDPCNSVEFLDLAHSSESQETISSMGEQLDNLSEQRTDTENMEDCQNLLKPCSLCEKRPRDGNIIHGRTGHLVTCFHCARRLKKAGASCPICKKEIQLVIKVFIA
Target sequence (Q00987 whole entry, looked up): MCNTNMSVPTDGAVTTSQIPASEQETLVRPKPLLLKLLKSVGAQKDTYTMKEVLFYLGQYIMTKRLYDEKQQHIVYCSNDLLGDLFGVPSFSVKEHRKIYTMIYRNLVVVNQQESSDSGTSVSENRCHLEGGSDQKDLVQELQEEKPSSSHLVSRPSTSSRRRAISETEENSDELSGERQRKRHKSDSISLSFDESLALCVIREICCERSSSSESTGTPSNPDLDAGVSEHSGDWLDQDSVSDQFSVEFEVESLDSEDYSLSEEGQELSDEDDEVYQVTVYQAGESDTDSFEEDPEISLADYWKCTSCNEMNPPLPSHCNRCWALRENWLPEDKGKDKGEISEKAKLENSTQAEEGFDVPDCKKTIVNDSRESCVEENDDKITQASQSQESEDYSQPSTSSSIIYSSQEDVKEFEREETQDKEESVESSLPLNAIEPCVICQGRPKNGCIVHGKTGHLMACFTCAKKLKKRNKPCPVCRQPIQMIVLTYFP
CF NFkB inh: cystic fibrosis NF-kB activation inhibition. KKLEB NF-kB-GFP reporter, PAF-induced, GFP fluorescence overnight. inhibition, % at 5 µM. 0.86% of 360,000 active;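 active = at least 50% inhibition at 5 µM, scaled per plate between neutral and stimulator controls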;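 also: PAF is a Pseudomonas aeruginosa culture filtrate used as stimulus; plate controls were PAF-stimulated DMSO wells for no effect and unstimulated DMSO wells for full effect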
Peg3 prom inh: reduces Peg3 promoter-driven luciferase expression in HeLa; AID 588405; HeLa PEG-Prom luciferase reporter, luminescence, overnight; inhibition, % at 20 µM; 1.7% of 360,000 active;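 active = inhibition of at least 50% at 20 µM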
KKLEB tox: counter-screen for CF NF-kB inhibitors: cytotoxicity. activity change (cytotoxicity), % at 5 µM. KKLEB CF airway cells viability, ATPlite luminescence, overnight; stronger effect = lower value; cells stimulated with P. aeruginosa culture filtrate. 0.36% of 360,000 active;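 active = corrected activity change at or below -50% at 5 µM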
HSP90 refold inh: inhibitors of HSP90 luciferase refolding in rabbit reticulocyte lysate. luciferase refolding luminescence, 3 h. inhibition, % at 5.6 µM. 0.91% of 290,000 active. AID 1789;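 active = inhibition above the screen-wide mean plus 3 SD, computed separately per campaign, cut at about 16% in these data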;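 also: 0% = DMSO wells and 100% = 60 µM geldanamycin wells; inhibitors lower the luminescence because luciferase stays unfolded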
LGR2 inh: Drosophila LGR2 receptor signaling inhibition; HEK293 LGR2, CRE-luciferase, bursicon-stimulated, 4 h; inhibition, % at 9.99 µM; 0.35% of 380,000 active; AID 720647;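 active = drop in luminescence signal, shown as inhibition above about 50% in the replicate tests, limit read from the data, passing the limit was not always enough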;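 also: agonist challenge used bursicon conditioned medium at about half maximal strength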
Mdm2-MdmX conf: human Mdm2/MdmX binding inhibition, confirmed. shares compounds with Mdm2 MdmX PPI. luminescent assay. inhibition, % at 8 µM. 55% of 10,000 active. AID 489028; in the data active = inhibition above about 40%
FLuc counter: counter-screen for Mdm2/MdmX inhibitors: full-length luciferase; 77% of 6,200 active; shares compounds with Mdm2 MdmX PPI; SaOS-2 full-length luciferase counterscreen, luminescence; AID 504607; inhibition, % at 8 µM;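 active = mean inhibition at 8 µM reaching about 37%, which flags the compound as non-specific, limit read from the data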;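 also: p53-null SaOS-2 cells with luciferase driven by a doxycycline-inducible promoter; compound on cells about two nights before reading with doxycycline added after day one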
Starred values were filed as active, the others as inactive; · = no result shown.

SMILES	Mdm2 MdmX PPI	CF NFkB inh	Peg3 prom inh	KKLEB tox	HSP90 refold inh	LGR2 inh	Mdm2-MdmX conf	FLuc counter
O=C(Nc1ccc2c(c1)CCC2)c1cnn2c1NC(c1ccco1)CC2C(F)(F)F (stereo not drawn)	88.3*	11.3	-132.7	-8.9	5.3	-13.8	54.2*	79.3*
CN1C(=O)c2cc(NC(=O)c3ccccc3F)ccc2OC[C@H]2O[C@H](CC(=O)NCc3ccc4c(c3)OCO4)CC[C@@H]21	·	·	·	·	·	-3.1	·	·
CCCN1C[C@H](C)[C@H](OC)CN(C)C(=O)c2cc(NC(=O)COC)ccc2OC[C@@H]1C	·	·	·	·	·	17.1	·	·
O=C(Nc1cc(C(F)(F)F)cc(C(F)(F)F)c1)Nc1cnn(-c2ccc([N+](=O)[O-])cc2)c1C(F)(F)F	100.3*	77.2*	96.0*	-68.9*	4.1	3.6	93.3*	60.0*
O=C(NCc1cccnc1)/C(=C/c1ccc(-c2cccc(Cl)c2)o1)S(=O)(=O)c1ccccc1	98.8*	6.4	15.4	-12.9	9.4	27.5	99.7*	50.8*
CN(CCO)c1c2c(nc3cc(-c4cccc(F)c4)nn13)CCCC2	-74.9	11.5	-179.9	-8.5	1.9	·	·	·
Clc1ccc(C2=Nn3c(nnc3-c3n[nH]c4c3CCC4)SC2)cc1	85.3*	-47.0	18.9	2.1	-1.2	·	68.5*	44.5*
COc1ccc(C(=O)/C(C#N)=N/Nc2ccc([N+](=O)[O-])cc2)cc1	89.5*	56.3*	37.8	-33.3	-4.6	13.1	91.8*	51.5*
Cc1cc(/C=C2\SC(=S)NC2=O)c(C)n1-c1ccc(O)cc1	19.6	13.5	-255.1	-7.8	-0.1	-57.2	·	·
c1ccc(C2(CN3CCNC[C@H]3Cc3cccc4ccccc34)CC2)cc1	52.8*	1.1	78.8*	-1.8	·	·	38.1	91.0*
CO[C@@H]1CC[C@H]2CCOc3c(C#N)cccc3C(=O)N(C)[C@@H](C)C(=O)N(C)C[C@H]1O2	·	·	·	·	·	-5.1	·	·
O=C(CCl)N(c1ccccc1)C1CCCCC1	93.7*	92.1*	110.0*	-91.6*	-6.3	94.1*	99.8*	52.2*
CC(C)(C)c1ccc(C(O)CCCN2CCC(C(O)(c3ccccc3)c3ccccc3)CC2)cc1 (stereo not drawn)	99.2*	13.5	95.5*	-15.0	8.5	4.8	88.2*	41.8*
CC(C)(C)c1cc(CCC(=O)NCCc2ccccn2)cc(C(C)(C)C)c1O	-14.5	-9.2	13.1	-6.6	-2.1	-27.0	·	·
CCN1CCN(c2ccc(S(=O)(=O)N3CCCCC3)cc2NC(=O)c2ccc([N+](=O)[O-])s2)CC1	70.5*	28.8	63.9*	2.0	·	32.2	58.7*	82.0*
COc1ccc(N(CCCN2C(=O)c3cccc4cccc(c34)C2=O)C(=O)c2cccc(OC)c2)cc1	39.2	6.4	44.7	-37.8	4.4	-4.1	·	·
COc1ccc(C(=O)Nc2cccc(/C(C)=N\NC(=O)c3ccoc3C)c2)cc1OC	32.9	13.8	-37.5	-11.1	-0.2	-30.7	·	·
COCCN1CCN(c2cc(-c3ccccc3)nc3cc(-c4cccc(F)c4)nn23)CC1	51.0*	10.4	21.4	-11.0	-5.8	8.7	22.9	·
COc1cc(OC)cc(C(=O)O/N=C(\N)c2ccccn2)c1	53.9*	-4.5	-194.0	8.6	2.1	·	-4.3	·
COc1ccc(/C=N\NC(=O)c2sccc2C)cc1Cn1nc(C)cc1C	59.0*	-190.4	-44.2	14.6	2.7	3.1	63.9*	73.0*
COc1cc(NC(=O)c2csc(N)n2)cc(C(=O)Nc2cccc(C(F)(F)F)c2)c1	59.1*	10.1	46.7	3.6	·	-10.6	56.7*	60.3*
Cc1ccc(S(=O)(=O)Nc2cccc(-c3ccc4nncn4n3)c2)cc1	63.4*	21.5	14.9	-14.4	·	2.8	77.8*	65.7*
COC(=O)c1ccc(/C=C2/SC(=S)N(CCCC(=O)Nc3ccc(O)cc3)C2=O)cc1	99.6*	28.2	83.8*	-7.9	5.7	-6.8	55.1*	5.2
CCOC(=O)c1c(NC(=O)Cn2nc([N+](=O)[O-])c(Br)c2C)sc2c1CCC(C)C2 (stereo not drawn)	58.1*	12.7	12.4	-8.5	1.5	·	8.8	·
Clc1ccc(-c2csc(=Nc3cccnc3)n2CCCn2ccnc2)cc1Cl	66.3*	50.0	3.3	-5.6	-0.5	·	35.9	55.4*
SMILES	Mdm2 MdmX PPI	CF NFkB inh	Peg3 prom inh	KKLEB tox	HSP90 refold inh	LGR2 inh	Mdm2-MdmX conf	FLuc counter
CCN(Cc1ccccc1)S(=O)(=O)c1ccc(C(=O)N(CCCN(C)C)c2nc3cc(C)cc(C)c3s2)cc1	97.7*	39.7	100.1*	-26.0	·	11.3	54.6*	67.5*
C[C@H](CO)N1C[C@H](C)[C@@H](CN(C)Cc2ccc(C(F)(F)F)cc2)Oc2c(NC(=O)Nc3ccccc3)cccc2C1=O	·	·	·	·	·	-5.8	·	·
COc1ccccc1C(=O)Nc1ccc2c(c1)C(=O)N(C)[C@@H]1CC[C@H](CC(=O)NCc3ccc(Cl)c(Cl)c3)O[C@@H]1CO2	·	·	·	·	·	-16.0	·	·
C[C@@H]1CN([C@@H](C)CO)C(=O)c2cc(NC(=O)c3ccccc3)ccc2O[C@@H](C)CCCCO[C@@H]1CN(C)S(=O)(=O)c1ccc(Cl)cc1	·	·	·	·	·	-6.5	·	·
Cc1ccc(CN2C(=O)N/C(=C\c3ccc(N4CCOCC4)cc3)C2=O)cc1	7.1	-9.9	7.4	-9.3	-5.5	-5.0	·	·
CC(=O)c1cccc(Nc2c3c(nc4ccccc24)CCC3)c1	54.7*	-2.5	24.8	-10.6	2.4	-5.7	70.4*	72.0*
Cc1oc(-c2cccc(Cl)c2)nc1CN1CCC(C(=O)NCc2ccco2)CC1	3.0	12.7	3.6	-1.2	2.0	·	·	·
Cc1ccc(C(=O)c2cc([N+](=O)[O-])ccc2N2CCOCC2)c(C)c1	67.0*	26.1	-0.1	-12.0	0.4	-11.3	57.8*	97.1*
COc1ccc(CN(C)C[C@H]2Oc3ccc(NC(=O)NC(C)C)cc3C(=O)N([C@H](C)CO)C[C@H]2C)cc1	·	·	·	·	·	6.5	·	·
C=CCc1cccc([C@@H]2[C@@H](C)CC[C@H]3C(=O)N4[C@@H](c5cc(OC)c(OC)c(OC)c5)c5[nH]c6ccccc6c5C[C@H]4C(=O)N23)c1	71.5*	·	·	·	8.9	·	62.5*	60.3*
CCCCOC(=O)NS(=O)(=O)c1sc(CC(C)C)cc1-c1ccc(Cn2c(CC)nc3c(C)cc(C)nc32)cc1	89.4*	·	·	·	·	·	40.0	71.8*
CCCN(CCC)CCNC(=O)c1cc2c(-c3ccccc3F)nn(C)c2s1	29.4	-15.8	14.1	-3.6	-1.5	3.9	·	·
COc1ccccc1N1CCN(C(=O)CSc2ccccc2)CC1	-27.8	2.9	-138.1	7.7	4.4	·	·	·
Nc1nonc1-c1nc2ccccc2n1CC(=O)Nc1ccccc1	78.4*	12.9	24.1	-16.0	4.3	6.0	69.0*	24.8
